Source: PubChem BioAssay
A selection: hits, their analogues and other compounds. The true share with any hit is near 10%.
BAZ2B inh = qHTS Assay for Inhibitors of BAZ2B. AID 504333, 2011. AlphaScreen BAZ2B-H3K14Ac peptide displacement. Potency, µM (titrated, usually from 114 µM), for the others: at the highest dose activity change, negative = inhibition, usual class: inhibitors. actives 4.4% (n = 360,000); further: on the % scale 0 is the no-effect control and ±100 the full control effect; nearly all actives have a fitted effect of over 60% in size
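Protein-peptide AlphaScreen: BAZ2B 50 nM, b-H3K14Ac 50 nM, 1x PBS pH 7.4 + 0.01% Tween-20. Preincubation 30 min RT; cpd 30 min RT (top 110 uM); beads 20 min RT, light-protected.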
HP1b binding inh = HTS for Inhibitors of HP1-beta Chromodomain Interactions with Methylated Histone Tails. Chromobox protein homolog 1 (Homo sapiens), P83916. AlphaScreen HP1-beta / biotin-H3K9me3 peptide binding. Potency, µM (top dose mostly 114 µM), without a hit: at the top dose activity change, negative = inhibition, hits mostly inhibitors. actives 0.56% (n = 390,000); further: nearly all actives have a fitted effect of over 70% in size
Target sequence (P83916 whole entry, looked up): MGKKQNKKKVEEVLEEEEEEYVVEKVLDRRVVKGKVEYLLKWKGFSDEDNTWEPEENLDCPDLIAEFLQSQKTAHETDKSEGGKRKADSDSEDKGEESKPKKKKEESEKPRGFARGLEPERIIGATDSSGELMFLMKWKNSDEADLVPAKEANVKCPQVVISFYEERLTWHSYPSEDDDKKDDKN
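Compound inhibition of the preformed complex between 50 nM HP1-beta and 50 nM biotinylated H3K9me3 peptide was read by AlphaScreen. Buffer was PBS pH 7.4 with 0.01% Tween-20. Incubations ran 30 min at room temperature, with 10 ug/mL donor/acceptor beads.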
GLS inh = qHTS for Inhibitors of Glutaminase (GLS). Potency, µM (titrated, usually from 45.5 µM), for inactives: top-dose activity change, negative = inhibition, most hits filed as inhibitors. GLS enzymatic activity, qHTS titration. AID 624170, 2012. actives 0.21% (n = 410,000); further: on the % scale 0 is the no-effect control and ±100 the full control effect
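hKGA in 45 mM KH2PO4 (pH 8.2), 0.02% Tween-20 with compound, then 1mM L-Glutamine (stock as added) plus glutamate oxidase/HRP/Amplex red coupling mix. Fluorescence read initially and after 30 min at RT; signal change reflects glutamate formation.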
JMJD2A Tudor = qHTS Assay for Inhibitors of JMJD2A-Tudor Domain; Lysine-specific demethylase 4A (Homo sapiens), O75164; AlphaScreen JMJD2A-Tudor / H3K4me3 peptide binding; Potency, µM (doses to about 114 µM), for the others: at the highest dose activity change, negative = inhibition, hits mostly inhibitors; actives 4.4% (n = 390,000); further: on the % scale 0 is the no-effect control and ±100 the full control effect; nearly all actives have a fitted effect of over 50% in size
G9a inh = qHTS Assay for Inhibitors of Histone Lysine Methyltransferase G9a; actives 8.8% (n = 350,000); G9a H3K9 monomethylation, AlphaScreen, 2 h; Histone-lysine N-methyltransferase EHMT2 (Homo sapiens), Q96KQ7; Potency, µM (series often up to 102 µM), inactives show at the highest dose activity, negative = inhibition, most hits filed as inhibitors; further: on the % scale 0 is the no-effect control and ±100 the full control effect; nearly all actives have a fitted effect of over 75% in size
Target sequence (Q96KQ7 913-1193 limits assumed): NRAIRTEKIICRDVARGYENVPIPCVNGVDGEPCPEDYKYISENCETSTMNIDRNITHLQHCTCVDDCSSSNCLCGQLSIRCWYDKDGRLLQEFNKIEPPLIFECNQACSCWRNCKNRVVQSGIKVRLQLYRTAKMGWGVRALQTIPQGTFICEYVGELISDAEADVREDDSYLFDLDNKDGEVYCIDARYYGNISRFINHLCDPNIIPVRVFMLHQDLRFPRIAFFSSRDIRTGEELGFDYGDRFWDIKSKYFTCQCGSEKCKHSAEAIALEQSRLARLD
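AlphaScreen detection with an anti-monomethyl H3K9 antibody quantified product after a 2 h room-temperature reaction containing 500 nM biotinylated H3K9 peptide, 20 µM SAM and 20 nM enzyme, which had been preincubated 15 min with compound.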
L3MBTL1 block = qHTS Assay for the Inhibitors of L3MBTL1; Lethal(3)malignant brain tumor-like protein 1 (Homo sapiens), Q9Y468; AlphaScreen L3MBTL1–H3K9me1 peptide binding; Potency, µM (doses to about 57.1 µM), for inactives: top-dose activity, negative = inhibition, most hits filed as inhibitors; actives 0.66% (n = 230,000); AID 485360, 2010; further: on the % scale 0 is the no-effect control and ±100 the full control effect; nearly all actives have a fitted effect of over 60% in size
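AlphaScreen assay: L3MBTL1 (50 nM final) was preincubated 30 min at room temperature with biotinylated H3(1-15)K9me1 peptide (75 nM final), then 30 min with library compounds; streptavidin donor and nickel chelate acceptor beads (10 ug/mL final) added, 30 min dark.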
Active calls of the source: *; ? = inconclusive; / = no result given; [ ] = remark or other dose. The call rests on the fitted dose curve; in most records, active means well fitted curve in the direction sought with a large enough effect; inconclusive means small, poorly fitted or top-dose-only effect, or another doubt; inactive means no such curve, though single readings can be large; an effect the other way counts as inactive or inconclusive. Potency means the concentration at half of the fitted maximal effect.

SMILES	BAZ2B inh	HP1b binding inh	GLS inh	JMJD2A Tudor	G9a inh	L3MBTL1 block
Cc1c(O)c(=O)c2ccccc2n1C	-9.1%	29.8%	26.3%	22.4µM*	44.7µM*	-0.9%
CCC1CCCCN1S(=O)(=O)c1cc2c(cc1C)NC(=O)CO2 (configuration not stated)	-10.2%	23.5%	-5.6%	-12.2%	-38.0%[59 µM]	/
COc1cccc(N2CCN(C(=O)C3CCN(S(=O)(=O)c4c(C)noc4/C=C/c4ccccc4F)CC3)CC2)c1	-5.7%	10.2%[57 µM]	4.2%	-30.0%	7.6%[59 µM]	/
Cc1cc(NC(=O)CSCC(=O)Nc2cc(Cl)ccc2N2CCN(C)CC2)no1	-4.9%	23.9%	1.3%	-7.8%	28.0%[12.7 µM]	9.8%
C/C(=N\NC1=N[C@H]2CS(=O)(=O)C[C@H]2S1)c1ccccc1	?	12.4%	25.4%	?	50.1µM*	/
CCCCOc1ccccc1C1NC(=O)NC(C)=C1C(=O)OCc1ccco1 (configuration not stated)	6.1%	15.0%	35.2%	-23.0%	22.4µM*	8.0%
CCOC(=O)N1C(COCc2ccccc2)C=CCS1(=O)=O (configuration not stated)	/	27.4%	/	-1.4%	/	/
Cc1cc(C)c(OCCCCNCc2ccccc2)c(Cl)c1	56.2µM*	-52.6%	-2.2%	1.41µM*	34.9%[0.501 µM]	0.5%
c1ccc(CNc2nc3ccccc3n2CCN2CCOCC2)nc1	70.8µM*	19.2%	15.3%	25.1µM*	-26.4%[59 µM]	-4.9%
Cc1ccc(CNc2ncnc3onc(-c4ccc(F)cc4)c23)cc1	15.9%[57.1 µM]	57.7%	3.0%	7.8%	-4.8%[59 µM]	/
NNS(=O)(=O)c1ccc(N2CCCC2=O)c([N+](=O)[O-])c1	-17.1%	48.5%	7.6%	25.1µM*	10µM*	1.8%
COc1cc([N+](=O)[O-])cc(/C=N/NC(=O)CSc2ccccn2)c1O	?	24.9%	1.3%	79.4µM*	/	/
Cc1ccc(/C=C2\C(=N)N3N=C(CC(=O)N4CCOCC4)SC3=NC2=O)o1	-27.0%	-15.6%	5.3%	56.2µM*	56.2µM*	/
COc1ccc(Br)cc1CN1CCN(S(=O)(=O)Cc2ccccc2)CC1	-21.1%	?	6.5%	8.91µM*	20µM*	/
CCOC(=O)c1[nH]cnc1C(=O)Nc1ccc(F)cc1	?	38.1%	0.6%	-25.7%	44.7µM*	4.6%
COc1ccc2nc(/N=C\N(C)C)sc2c1	56.2µM*	?	14.9%	-51.9%[57.1 µM]	?	-3.4%
Cc1ccc(Cn2c(SCc3ccc(C(=O)N4CCCCC4)cc3)nc3ccncc32)cc1	-17.3%	39.4%	-5.0%	-16.4%	-10.6%[59 µM]	/
O=C(O)c1cccnc1Cl	?	56.4%	-8.9%	-2.1%	?	7.0%
CCOC(=O)C1CCN(S(=O)(=O)c2ccc(OCC)cc2)CC1	11.3%	37.6%	-2.5%	4.7%	6.9%[12.7 µM]	/
COc1ccc(CCNC(=O)CCc2cn(Cc3ccccc3Cl)c3ccccc23)c(OC)c1	?	24.1%	-4.7%	-32.6%	?	/
Oc1ccccc1CNc1cnc2ccccc2c1	10.2%	26.9%	-1.0%	-0.6%	0.7%[59 µM]	5.9%
CCn1c(=NC(=O)c2ccc3c(c2)OCCO3)sc2c(C)ccc(OC)c21	8.6%	18.2%[57 µM]	-15.6%	-0.3%	16.3%[59 µM]	/
CC1=Nc2ccc(C)cc2/C1=C/c1c(N)n2c(S(=O)(=O)C(C)C)nsc2nc1=O	-35.5%	14.9%	-0.1%	-31.0%	50.1µM*	-20.4%
